PubChem BioAssay (NCI)
Several values for one entry are separate records, joined by “and”; a condition that tells them apart may be missing. Equal values may be shown once. About 83,000 compounds went through this panel and 20% of them were active in at least one assay; those are over-represented in the sample as a whole.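 The endpoint reported here, percent growth, reads 100 for growth as untreated, 0 for no net growth and -100 for all cells dead.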 Activity calls are given as the source filed them. Rule for the calls: active = growth percent below 10; inactive = the rest.

Columns and labels:
Test in all cases: NCI-60 one-dose screen, 48 h (100 = growth as untreated, 0 = no growth, -100 = all killed)
Conditions in all cases: 10 µM unless noted
[1] = tested on: HT29 colon
[2] = tested on: SNB-19 CNS
[3] = tested on: U251 CNS
[4] = tested on: PC-3 prostate
[5] = tested on: SK-MEL-5 melanoma
[6] = tested on: UACC-62 melanoma
[7] = tested on: LOX IMVI melanoma
[8] = tested on: SK-MEL-28 melanoma
[9] = tested on: SK-MEL-2 melanoma
[10] = tested on: EKVX NSCLC
[11] = tested on: UO-31 renal
[12] = tested on: TK-10 renal
[13] = tested on: ACHN renal
[14] = tested on: CAKI-1 renal
[15] = tested on: A498 renal
[16] = tested on: CCRF-CEM leukemia
[17] = tested on: SN12C renal
[18] = tested on: HL-60(TB) leukemia
[19] = tested on: HCT-15 colon
[20] = tested on: SNB-75 CNS

Oc1cc(N2CC2)c(O)cc1N1CC1
growth [1]: 1.49% (active) | growth [2]: 26.8% (inactive) | growth [3]: -2.16% (active) | growth [4]: 25% (inactive) | growth [5]: -95% (active) | growth [6]: -67.2% (active) | growth [7]: 1.44% (active) | growth [8]: -50.9% (active) | growth [9]: -37.5% (active) | growth [10]: 58.4% (inactive) | growth [11]: -36.6% (active) | growth [12]: -7.44% (active) | growth [13]: 2.38% (active) | growth [14]: -1.5% (active) | growth [15]: -75.2% (active) | growth [16]: 24.7% (inactive)

CCOC(=O)C1C(C=C(C)C)C1(C)C (stereo unspecified)
growth [1]: 116% (inactive) | growth [2]: 103% (inactive) | growth [3]: 99.3% (inactive) | growth [4]: 93% (inactive) | growth [5]: 109% (inactive) | growth [6]: 99.8% (inactive) | growth [7]: 104% (inactive) | growth [9]: 121% (inactive) | growth [10]: 110% (inactive) | growth [17]: 104% (inactive) | growth [11]: 120% (inactive) | growth [12]: 107% (inactive) | growth [13]: 100% (inactive) | growth [14]: 95.8% (inactive) | growth [15]: 105% (inactive) | growth [18]: 117% (inactive) | growth [16]: 82.6% (inactive)

Cc1cc[n+](CCc2ccccc2)cc1
growth [19]: 109% (inactive) and 106% (inactive) | growth [1]: 98.4% (inactive) and 92.6% (inactive) | growth [20]: 96.3% (inactive) and 84.1% (inactive) | growth [2]: 102% (inactive) and 106% (inactive) | growth [4]: 101% (inactive) | growth [6]: 102% (inactive) and 116% (inactive) | growth [8]: 103% (inactive) and 101% (inactive) | growth [17]: 102% (inactive) and 105% (inactive) | growth [11]: 57.8% (inactive) and 85.1% (inactive) | growth [12]: 91.8% (inactive) and 106% (inactive) | growth [13]: 103% (inactive) | growth [14]: 97% (inactive) and 98.7% (inactive) | growth [15]: 83.9% (inactive) and 93.6% (inactive) | growth [18]: 97.8% (inactive) and 95.8% (inactive) | growth [16]: 101% (inactive)

CC1(C)CN=C(NN=C(/C=C/c2ccc(C(F)(F)F)cc2)/C=C/c2ccc(C(F)(F)F)cc2)NC1
growth [19]: -72% (active) | growth [1]: -83.2% (active) | growth [20]: -88.6% (active) | growth [2]: 37.9% (inactive) | growth [4]: 24.7% (inactive) | growth [6]: -83.8% (active) | growth [8]: -90.9% (active) | growth [17]: -74.3% (active) | growth [11]: 8.51% (active) | growth [12]: -17.9% (active) | growth [13]: -84.2% (active) | growth [14]: -76.9% (active) | growth [15]: 2.54% (active) | growth [18]: -59.7% (active) | growth [16]: -24.9% (active)

COc1cc2c(c(OC)c1OC)-c1ccc(O)cc1[C@@H](NC(C)=O)CC2
growth [19]: 4.26% (active) and 6.32% (active) | growth [1]: 5.06% (active) | growth [20]: 12.7% (inactive) and 14.9% (inactive) | growth [2]: 27.8% (inactive) and 26.4% (inactive) | growth [3]: 22.5% (inactive) and 18.3% (inactive) | growth [5]: -24.2% (active) and -61.7% (active) | growth [6]: 45.6% (inactive) and 24.4% (inactive) | growth [7]: 12.1% (inactive) and 20.2% (inactive) | growth [8]: 52.3% (inactive) and 40% (inactive) | growth [9]: 41.3% (inactive) | growth [10]: 44% (inactive) and 22.6% (inactive) | growth [17]: 29.1% (inactive) and 26.9% (inactive) | growth [11]: 25.5% (inactive) and 33.2% (inactive) | growth [12]: 11.1% (inactive) and 38.5% (inactive) | growth [13]: 24.8% (inactive) and 25.8% (inactive) | growth [14]: -5.9% (active) and 16.1% (inactive) | growth [15]: -12.9% (active) | growth [18]: -13.2% (active) and -32.3% (active) | growth [16]: 20.6% (inactive) and -8.81% (active)

CNC(=O)O/N=C(\SC)C(=O)N(C)C
growth [19]: 105% (inactive) | growth [20]: 101% (inactive) | growth [2]: 106% (inactive) | growth [3]: 101% (inactive) | growth [4]: 85% (inactive) | growth [5]: 109% (inactive) | growth [6]: 111% (inactive) | growth [7]: 90.4% (inactive) | growth [8]: 113% (inactive) | growth [10]: 112% (inactive) | growth [17]: 104% (inactive) | growth [11]: 93.1% (inactive) | growth [12]: 103% (inactive) | growth [13]: 101% (inactive) | growth [14]: 107% (inactive) | growth [15]: 95.8% (inactive) | growth [18]: 88.9% (inactive) | growth [16]: 92.2% (inactive)

CCOC(=O)c1c(SC)nc(-c2ccc(Cl)cc2)sc1=N
growth [6]: 5.48% [100 µM] (active) and 7.26% [100 µM] (active) | growth [12]: 6.59% [100 µM] (active) and 15.8% [100 µM] (inactive)

C=C1C(=O)OC2/C=C(\C)CC/C=C(/C)CC(OC(=O)/C(=C/CO)CO)C12 (stereo unspecified)
growth [6]: -89.6% [100 µM] (active) and -100% [100 µM] (active) | growth [12]: -78.7% [100 µM] (active) and -88.5% [100 µM] (active)

Nc1cccnc1
growth [19]: 111% (inactive) | growth [1]: 103% (inactive) | growth [2]: 109% (inactive) | growth [3]: 103% (inactive) | growth [4]: 97.9% (inactive) | growth [6]: 109% (inactive) | growth [7]: 104% (inactive) | growth [8]: 117% (inactive) | growth [10]: 115% (inactive) | growth [17]: 102% (inactive) | growth [11]: 107% (inactive) | growth [12]: 102% (inactive) | growth [14]: 104% (inactive) | growth [15]: 112% (inactive) | growth [18]: 106% (inactive) | growth [16]: 98.7% (inactive)

O=S(=O)(F)c1cccc(Cl)c1C[P+](c1ccccc1)(c1ccccc1)c1ccccc1
growth [19]: 91.7% (inactive) | growth [1]: 96.7% (inactive) | growth [20]: 81.2% (inactive) | growth [2]: 100% (inactive) | growth [4]: 85.4% (inactive) | growth [5]: 90.4% (inactive) | growth [6]: 90.2% (inactive) | growth [7]: 101% (inactive) | growth [8]: 109% (inactive) | growth [9]: 97.1% (inactive) | growth [17]: 102% (inactive) | growth [11]: 88.3% (inactive) | growth [12]: 116% (inactive) | growth [13]: 97.7% (inactive) | growth [14]: 94.4% (inactive) | growth [15]: 122% (inactive) | growth [16]: 86.7% (inactive)

OC[C@@H](O)[C@@H](O)CO
growth [18]: 92.4% (inactive)

O=[N+]([O-])c1cc(Cl)c(Cl)c([N+](=O)[O-])c1Cl
growth [19]: -18.5% (active) | growth [1]: 29.9% (inactive) | growth [2]: 103% (inactive) | growth [3]: 78.7% (inactive) | growth [4]: 66.8% (inactive) | growth [5]: 79.1% (inactive) | growth [6]: 86% (inactive) | growth [7]: -26.2% (active) | growth [8]: 103% (inactive) | growth [9]: 116% (inactive) | growth [10]: 122% (inactive) | growth [11]: 5.47% (active) | growth [12]: 80.7% (inactive) | growth [13]: -30.1% (active) | growth [14]: -71.5% (active) | growth [15]: 108% (inactive) | growth [18]: 22.2% (inactive) | growth [16]: 15% (inactive)
